What all share (assay): PBM binding z-score (relative to random genomic background probes); higher = stronger binding; sequences stand for … in GC…GCGATTGACAGCGTAGAATGAAGG
Assay [1] has as its system PPARg:RXRa DBDmut IVT, anti-RXR (DBD mutation: RXRa K156A/R161A, NR concentration 270 nM, RXRa partner concentration 90 nM). The method in brief: (§1)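 Binding buffer was PBS pH 7.4 with 2% milk, 0.02% Triton X-100, 1 mM DTT, 0.2 mg/mL BSA and 0.4 mg/ml salmon testes DNA. In it, ligand-free nuclear receptor dimers were incubated 1 h on custom Agilent 4×180K protein-binding microarrays carrying double-stranded probes. Antibodies against each partner (one per run) detected binding, and z-scores were calculated against random background probes after regression normalization of scanned fluorescence.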

In assay [2] the test system is PPARg:RXRa IVT, anti-PPARg (NR concentration 270 nM, RXRa partner concentration 90 nM). In a few lines:
as §1

The subject of assay [3] is PPARg DBDmut:RXRa IVT, anti-PPARg (DBD mutation: PPARg1 K132A/R137A, NR concentration 270 nM, RXRa partner concentration 90 nM). The method in brief: as §1
Assay [4] relates to PPARg DBDmut IVT, anti-PPARg (DBD mutation: PPARg1 K132A/R137A, NR concentration 270 nM). In a few lines: as §1
Assay [5] relates to PPARg homodimer (NR concentration 180 nM). The method in brief: as §1
Assay [6] deals with PXR:RXRa (NR concentration 270 nM, RXRa partner concentration 90 nM). The method in brief:
as §1

Assay [7] concerns PXR homodimer (NR concentration 270 nM). In a few lines:
as §1

For assay [8], the system named is RARa:RXR (NR concentration 270 nM, RXRa partner concentration 90 nM). The method in brief:
as §1

Assay [9] has as its system RARa homodimer (NR concentration 270 nM). In a few lines:
as §1

The subject of assay [10] is RARb:RXRa (NR concentration 270 nM, RXRa partner concentration 90 nM). In a few lines: as §1
Assay [11] has as its system RARb homodimer (NR concentration 270 nM). The method in brief:
as §1

For assay [12], the system named is RARg:RXRa (NR concentration 270 nM, RXRa partner concentration 90 nM). The method in brief: as §1
Assay [13] deals with RARg homodimer (NR concentration 270 nM). The method in brief:
as §1

The test system of assay [14] is RXRa DBDmut IVT, anti-RXR (DBD mutation: RXRa K156A/R161A, NR concentration 90 nM). The method in brief: as §1
Assay [15] relates to RXRa homodimer (NR concentration 180 nM). The method in brief:
as §1

The subject of assay [16] is THRa:RXRa (NR concentration 90 nM, RXRa partner concentration 90 nM). The method in brief: as §1
The subject of assay [17] is THRa homodimer (NR concentration 90 nM). In a few lines:
as §1

Assay [18] concerns VDR homodimer (NR concentration 270 nM). The method in brief:
as §1

As to TCTTGTGGATCAGCAGGTTAAGAAAGCTGGCCAA, the PBM binding z-score in assay [1] was 1.59; in assay [2], 0.745; in assay [3], -0.449; in [4] it was 0.165; in assay [5], 0.237; in [6], 0.354. Also, the PBM binding z-score in [7] was -0.204; in [8], 0.573; in assay [9], 0.249; in [10], 0.338; in assay [11] it was 0.366; in [12], -0.0321. Besides, the PBM binding z-score in assay [13] was -0.331; in assay [14], 0.589; in assay [15] it was 0.119; in assay [16], 0.227; in assay [17], -0.125; in [18], 0.0128.

As for ACTAGTTGATCAGCTGAGGTCACACACAATTCGG, the PBM binding z-score in assay [1] was determined as 0.672; in [2], 2.14; in [3], 0.806; in [4], 1.68; in [5] it was 2.57; in assay [6] it was 4.97. Besides, the PBM binding z-score in assay [7] came out at 2.19; in assay [8], 4.95; in assay [9], 0.417; in [10] it was 3.22; in assay [11] it was 4.17; in assay [12] it was 3.71. Besides, the PBM binding z-score was 3.35 in [13]; 1.75 in [14]; 3.94 in assay [15]; 4.3 in [16]; 4.96 in [17]; 4.13 in assay [18].

With TCTAGTTGATCACGGAGGTCACACACGACGGGTA, the PBM binding z-score in assay [1] was 1.39; in assay [2], 2.26; in [3], 0.727; in [4], 1.1; in [5] it was 2.02; in assay [6], 4.29. Moreover, the PBM binding z-score in assay [7] was 1.44; in assay [8], 4.94; in [9], 0.922; in [10] it was 3.24; in assay [11], 3.89; in assay [12] it was 4.17. The PBM binding z-score in assay [13] stood at 3.92; in [14] it was 0.917; in [15], 4.56; in assay [16], 3.52; in assay [17] it was 2.48; in assay [18] it was 2.18.

As for AGAATGAGGTTATACGTAGATCAGGGATGAAAGT, the PBM binding z-score is 3.98 in [1]; 2.18 in assay [2]; 1.78 in assay [3]; 0.781 in [4]; 0.69 in assay [5]; 1.28 in [6]. In addition, the PBM binding z-score in assay [7] amounted to 0.675; in [8], 1.93; in [9], 0.93; in assay [10], 1.44; in [11], 1.04; in assay [12], 1.74. The PBM binding z-score in assay [13] is 1.27; in assay [14], 1.92; in [15], 2.47; in assay [16], 2.23; in assay [17], 0.607; in assay [18] it was 0.865.

For the sequence CAAACTAGGTGACAGAGGTCAAAGTCCGTGCGTA, the PBM binding z-score in assay [1] came to 8; in assay [2], 8.03; in [3] it was 1.36; in assay [4] it was 0.411; in [5], 2.02; in assay [6], 5.61. In addition, the PBM binding z-score in assay [7] was 2.31; in assay [8], 5.38; in assay [9], 1.29; in [10] it was 4.12; in assay [11], 4.61; in assay [12], 5.54. Also, the PBM binding z-score in assay [13] turned out to be 4.74; in assay [14] it was 2.18; in assay [15] it was 6.14; in assay [16] it was 4.15; in assay [17], 1.75; in assay [18], 4.09.

CCGAGGAGGTTATGGGGCATTCAGGCAACGGTGA: the PBM binding z-score was 0.461 in assay [1]; 1.61 in assay [2]; -0.326 in assay [3]; -0.847 in assay [4]; 1.13 in [5]; 0.815 in assay [6]. In addition, the PBM binding z-score in assay [7] was -0.214; in assay [8] it was 1.43; in [9], -0.195; in assay [10], 1.73; in assay [11] it was 1.31; in assay [12], 1.42. Further, the PBM binding z-score in [13] amounted to 0.885; in assay [14] it was 0.0755; in assay [15], 1.95; in [16], 1.25; in assay [17], 0.438; in assay [18], 0.25.

For GCTAGTTGGTCAGTAAAAGGTCAGACACCGGTCG, the PBM binding z-score is 0.754 in assay [1]; 1.67 in assay [2]; -0.192 in [3]; 0.136 in assay [4]; 3.21 in assay [5]; 3.35 in assay [6]. Moreover, the PBM binding z-score came to 0.554 in [7]; 4.17 in assay [8]; 0.966 in assay [9]; 3.71 in assay [10]; 4.8 in [11]; 4.68 in [12]. The PBM binding z-score in assay [13] came to 4.27; in assay [14], 0.252; in [15], 3.55; in [16], 2.64; in assay [17] it was 0.737; in assay [18] it was 0.607.

Values taken from the supplement of paper PMC6555819.
